GLP-1R inv ag: acts as inverse agonist at human GLP-1 receptor; HEK293 GLP-1R CRE-luciferase, luminescence, 24 h; GLP-1R form is constitutively active; 410,000 tested, 1.6% active; P43220; Potency, µM (doses to about 38.3 µM), without a hit: top-dose activity change, negative = inhibition, most hits filed as inhibitors; AID 624417; further: potency means the concentration at half of the fitted maximal effect; on the % scale 0 is the no-effect control and ±100 the full control effect; nearly all actives have a fitted effect of over 55% in size
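HEK293 cells stably co-expressing constitutively active GLP-1R and a cAMP-responsive luciferase reporter were seeded in DMEM with 10% Nu serum, given compounds after 12 h, and incubated 24 h at 37 deg C. Luminescence was then read.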
DRD3 agonist: agonists of human D3 dopamine receptor | P35462 | D3R DiscoveRx beta-arrestin cells, luminescence, 90 min | max activation, % | 410,000 tested, 0.58% active | AID 652048; in the data active means max activation above about 30%; further: 0% is about no effect
Target sequence (P35462 whole entry, looked up): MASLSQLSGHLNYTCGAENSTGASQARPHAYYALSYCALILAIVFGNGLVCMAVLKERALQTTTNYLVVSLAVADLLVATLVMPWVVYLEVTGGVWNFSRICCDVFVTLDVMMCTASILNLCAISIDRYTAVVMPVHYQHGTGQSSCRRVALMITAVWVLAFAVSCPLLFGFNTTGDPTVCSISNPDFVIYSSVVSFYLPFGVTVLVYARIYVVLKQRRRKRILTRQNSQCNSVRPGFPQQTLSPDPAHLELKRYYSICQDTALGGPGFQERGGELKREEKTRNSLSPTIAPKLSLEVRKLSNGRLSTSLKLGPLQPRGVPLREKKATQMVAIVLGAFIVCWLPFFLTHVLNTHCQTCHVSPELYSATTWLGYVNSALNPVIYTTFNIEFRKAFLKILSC
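Agonist-mode cell screen: cells plated at 1500/well and incubated overnight at 37 °C, then exposed to library compounds for 90 min at 37 °C. Detection reagent was added for 30–60 min at room temperature, and luminescence was read.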
GLP1R ag: agonists of human GLP-1 receptor. AID 624172. 380,000 tested, 0.007% active. P43220. Potency, µM (series often up to 45.6 µM), inactives show at the highest dose activation, most hits filed as activators. HEK293 GLP-1R CRE-luciferase, luminescence, 4-6 h; cells express a hypersensitive GLP-1R form; further: potency means the concentration at half of the fitted maximal effect; % of control where 0% means no effect
DRD3 antagonist: D3 dopamine receptor (human) antagonism | P35462 | D3R cells, DiscoveRx beta-arrestin luminescence, antagonist mode; active compounds read low | max response, negative = inhibition, % | 360,000 tested, 2.5% active; in the data active means max response below about -50%; inconclusive means no clear call, values can overlap the other calls; further: on the % scale 0 is the no-effect control and ±100 the full control effect
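Cells plated overnight at 1500 cells/well, then exposed to library compounds with dopamine controls for 90 minutes at 37 degrees C. DiscoveRx reagent added for 30–60 minutes at room temperature; luminescence read, quantitative HTS format.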
* marks the source's active call; other numbers are inactive results; ? = inconclusive; nt = no result shown. An excerpt weighted towards active compounds, which were near 4.3% of everything screened. Unless noted, the call rests on the fitted dose curve; in most records, active means well fitted curve in the direction sought with a large enough effect; inconclusive means small, poorly fitted or top-dose-only effect, or another doubt; inactive means no such curve, though single readings can be large; an effect the other way counts as inactive or inconclusive.

SMILES | GLP-1R inv ag | DRD3 agonist | GLP1R ag | DRD3 antagonist
COc1ccc(Br)cc1CNC(=O)c1ccc(-n2c(C)cc3c2CCC(C)C3)cc1 (centres undefined) | -12% | -12 | nt | nt
CCCCSc1nc(C)c(C(C)=O)cc1C#N | 1% | -5 | ? | -52*
O=C(CN(C(=O)c1csnn1)c1ccccc1C(F)(F)F)NCc1ccccc1 | -27% | 0 | 10% | -4
CCSc1nc(-c2cccc(Cl)c2)nc2c1Cc1c(CO)cnc(C)c1O2 | 6% | -7 | nt | nt
COC(=O)c1ccc(Sc2nnnn2-c2ccccc2)c([N+](=O)[O-])c1 | ? | -15 | -19% | -21
O=C(CCC(=O)c1ccc(F)cc1)Nc1ccc(Cl)cc1 | -14% | -19 | nt | nt
CCN(C(=O)Cn1cc(S(=O)(=O)Cc2ccccc2Cl)c2ccccc21)c1ccccc1 | ? | 4 | nt | nt
Oc1ccc2ccccc2c1CN1CCN(C/C=C/c2ccccc2)CC1 | ? | -26 | -7% | -56*
CN(C)c1ncc(C(=O)NCc2ccccc2Cl)cn1 | 13% | 8 | nt | nt
Cn1c(=O)[nH]c(=O)c2c1nc(SCCN1CCCCC1)n2Cc1ccccc1 | 5% | -3 | 8% | -11
CSc1cccc(NS(=O)(=O)c2ccc(-c3coc(C)n3)cc2)c1 | 8.9µM* | -6 | 0% | -20
COc1ccc(Br)cc1C1C(C(=O)Nc2ccc(C)cc2C)=C(C)Nc2ncnn21 (centres undefined) | -14% | -4 | -3% | nt
COc1ccc(S(=O)(=O)Oc2ccc3ccccc3c2)cc1 | ? | -9 | 0% | -12
COc1ccc(Cl)cc1N(C)C(=O)Cc1noc2ccc(C)cc12 | 16% | -10 | nt | nt
O=C(CCC(=O)c1ccc(F)cc1)Nc1cccc(S(=O)(=O)Nc2cccc(Cl)c2)c1 | 10µM* | 1 | -4% | 4
C=CCNCC(=O)N1N=C(c2ccc3ccccc3c2)CC1c1ccc(OC)cc1 (centres undefined) | 13µM* | 7 | 21% | -16
Cc1nn(C)cc1/C=N\NC(=O)c1csc2c1CCCC2 | 8% | 4 | 15% | 3
COC(=O)c1cc2sc(Cl)cc2n1Cc1nc(-c2ccccc2F)oc1C | 4% | 6 | nt | nt
O=C(c1ccc(N2CCCC2)c([N+](=O)[O-])c1)N1CCc2ccccc2C1 | 4.5µM* | -12 | 29% | 33
Cn1c(-[n+]2c(-c3ccccc3)cc(-c3ccccc3)cc2-c2ccccc2)nc2c([N+](=O)[O-])cccc21 | ? | -12 | 9% | -60*
Cc1cc(NC2CCCCC2)nc(NCc2ccccc2)n1 | 10µM* | -12 | 11% | -12
Cc1ccc(OCc2nnc(SCC(=O)c3cccs3)n2-c2ccccc2)cc1C | 10µM* | 0 | 15% | -53*
COc1ccc(Cl)cc1NC(=O)Cn1ccn(-c2cc(C)cc(C)c2)c(=O)c1=O | ? | 0 | nt | nt
COc1cccc(CNCCSc2nnnn2C)c1OCc1ccccc1 | -27% | -17 | 1% | nt
COc1ccc(/C=C/C(=O)NC(=S)NNC(=O)c2cccnc2)cc1OC | 43% | 3 | -1% | -61*
SMILES | GLP-1R inv ag | DRD3 agonist | GLP1R ag | DRD3 antagonist
CCOc1cccc(-c2c(C(=O)N/N=C/c3ccc(C)s3)nnn2-c2nonc2N)c1 | ? | 1 | 0% | -2
Cn1c(/C(C#N)=C/c2ccc(C(F)(F)F)cc2)nc2ccccc21 | -3% | 9 | nt | nt
C=C1C(=O)[C@]23C[C@H]1CCC2[C@@]1(C)C(C[C@@H]3O)[C@](C)(C(=O)OC)CC[C@@H]1O (some centres undefined) | ? | -12 | -32% | -67*
Cc1ccc(C)c(NC(=O)Cn2c(SCC(=O)NCc3ccccc3)nc3ccccc32)c1 | -23% | -12 | nt | nt
CCCCCCN1N=C(C)C(C(=O)c2ccc(Cl)cc2)C1=O (centres undefined) | ? | 2 | -10% | -83*
Cc1csc2nc(COC(=O)c3ccc(NC(=O)C(C)Oc4ccccc4)cc3)cc(=O)n12 (centres undefined) | -20% | -20 | nt | nt
CC(C)Cc1ccc(C(C)C(N)=Nc2ccc(O)cc2)cc1 (centres undefined) | 13µM* | -7 | 13% | -17
Cc1cc2oc(C(=O)N(Cc3ccc(N(C)C)cc3)CC3CCCO3)c(C)c2cc1Cl (centres undefined) | -15% | 6 | nt | nt
Cc1ccc(S(=O)(=O)c2nc(S(C)(=O)=O)sc2N2CCC(O)CC2)cc1 | 2% | 1 | 1% | -7
O=[N+]([O-])c1ccc(S(=O)(=O)c2cccc(C(F)(F)F)c2)nc1 | ? | -33 | -9% | -126*
Cc1ccc(C)c(N(C(=O)Cc2cccs2)C(C(=O)NC2CCCC2)c2ccc(C)o2)c1 (centres undefined) | -2% | -14 | -2% | 27
CCN(c1ccccc1)S(=O)(=O)c1ccc(Cl)c(NC(=O)CN(C)Cc2cccc(F)c2)c1 | 5µM* | -8 | 13% | -8
CCc1cccc(NC(=O)C2CCCN(S(=O)(=O)c3cccs3)C2)c1 (centres undefined) | 10µM* | 0 | 18% | -2
O=C(COc1ccccc1Cl)N(Cc1cccc(F)c1)C1CCS(=O)(=O)C1 (centres undefined) | -8% | 2 | nt | nt
